In the library only some 3% were active in any assay of this set; here they are far more common.
PPC-1+TRAIL kill: compounds killing PPC-1 cancer cells with TRAIL present (potentiator screen, no TRAIL-free arm); PPC-1 cells + TRAIL, ATPLite viability luminescence; cell killing (% activity), % at 4 µM or 5 µM; 0.41% of 220,000 active; AID 1443;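 active = cell killing above 50% in the first pass at 4 µM, then a duplicate retest at 5 µM averaging 50% or more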;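 note: plate controls were cells with TRAIL plus DMSO for no effect and medium-only wells lacking cells for full effect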
SENP6 block: blocks the human protease SENP6; inhibition, % at 10 µM; 1.8% of 330,000 active; Recombinant SENP6 catalytic domain, aminoluciferin luminescence;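 active = inhibition above about 50% at the single tested dose, limit read from the data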;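 note: plate controls were DMSO wells with enzyme for no effect and DMSO wells lacking enzyme for full effect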
SENP8 block-1: blocks human SENP8 cleavage of Nedd8 substrate; recombinant SENP8, Nedd8 substrate fluorescence; inhibition, % at 20 µM; 0.64% of 360,000 active; in the data active = inhibition mostly above about 40%, no sharp cut-off; inactive = mostly below about 27%
TRAIL sens C8: caspase-8 TRAIL sensitization. NB7+C8 cells + TRAIL, ATPlite viability luminescence. inhibition (viability loss, TRAIL sensitization), % at 10 µM. AID 624354. 1% of 360,000 active;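 active = compounds causing at least 50% loss of cell viability in the single-dose screen, relative to plate controls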
SENP8 block-2: inhibitors of human SENP8 protease; 1.2% of 330,000 active; inhibition, % at 10 µM; purified SENP8, Z-RLRGG-aminoluciferin cleavage, luminescence; Q96LD8; in the data active = inhibition above about 50%
SENP7 block: SENP7 protease inhibition. Q9BQF6. recombinant SENP7, Z-RLRGG-aminoluciferin luminescence, 40 min. inhibition, % at 5 µM. 1.5% of 330,000 active;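 active = inhibition above about 50% at the single test dose, limit read from the data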;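 note: plate controls were DMSO with enzyme for no effect and no enzyme buffer wells for full effect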
Target sequence (Q9BQF6 706-1050 limits assumed): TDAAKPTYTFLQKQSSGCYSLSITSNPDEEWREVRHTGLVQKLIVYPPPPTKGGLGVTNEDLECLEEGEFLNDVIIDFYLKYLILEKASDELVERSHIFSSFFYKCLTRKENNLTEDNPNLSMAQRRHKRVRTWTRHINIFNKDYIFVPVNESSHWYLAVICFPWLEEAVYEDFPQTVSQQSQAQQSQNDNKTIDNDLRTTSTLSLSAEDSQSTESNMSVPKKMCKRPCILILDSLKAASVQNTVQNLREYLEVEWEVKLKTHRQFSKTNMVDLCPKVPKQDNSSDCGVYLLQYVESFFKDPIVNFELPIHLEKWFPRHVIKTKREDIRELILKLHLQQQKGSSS
SENP8 confirm: human SENP8 inhibition, confirmed | Recombinant SENP8, Z-RLRGG-aminoluciferin luminescence, 60 min | shares compounds with SENP7 block | AID 488912 | inhibition, % at 12.5 µM | 40% of 6,200 active;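 active = mean inhibition across replicates above about 50%, limit read from the data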
SENP6 confirm: human SENP6 inhibition, confirmed. shares compounds with SENP7 block. 58% of 6,200 active. recombinant SENP6, Z-RLRGG-aminoluciferin luminescence. inhibition, % at 12.5 µM
SENP7 confirm: human SENP7 inhibition, confirmed | shares compounds with SENP7 block | recombinant SENP7, Z-RLRGG-aminoluciferin luminescence, 40 min | inhibition, % at 12.5 µM | 69% of 6,200 active
Casp3 SENP sel: caspase-3 inhibition (SENP selectivity assay) | shares compounds with SENP7 block | purified caspase-3, Z-DEVD-aminoluciferin luminescence, 60 min | inhibition, % at 12.5 µM | 60% of 6,200 active | AID 488918;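 active = mean inhibition above about 50%, limit read from the data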;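 note: plate controls were enzyme with DMSO for no effect and wells without caspase-3 for full effect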
Target sequence (P42574 28-227 limits assumed): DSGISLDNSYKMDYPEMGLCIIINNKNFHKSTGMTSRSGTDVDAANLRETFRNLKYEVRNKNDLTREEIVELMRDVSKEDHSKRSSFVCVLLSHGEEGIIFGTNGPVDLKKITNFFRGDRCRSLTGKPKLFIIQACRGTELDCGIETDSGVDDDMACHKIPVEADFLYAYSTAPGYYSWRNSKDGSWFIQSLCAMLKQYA
SENP luc ctr: interferes with luciferase luminescence in SENP counter-screen; shares compounds with SENP7 block; Pre-incubated SENP8/Z-RLRGG-aminoluciferin, luciferase luminescence interference; inhibition, % at 12.5 µM; 39% of 6,200 active;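 active = mean inhibition above about 50% when retested at one dose, limit read from the data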;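 note: plate controls were DMSO wells with completed reaction for no effect and substrate without enzyme for full effect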
* hit, by the source's call; i = inactive; / = no result given.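 Rule for the calls, unless noted: active = mean inhibition above about 50% in the one-dose retest (limit read from the data); inactive = the rest.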

SMILES	PPC-1+TRAIL kill	SENP6 block	SENP8 block-1	TRAIL sens C8	SENP8 block-2	SENP7 block	SENP8 confirm	SENP6 confirm	SENP7 confirm	Casp3 SENP sel	SENP luc ctr
CC(=O)Nc1ccc2c(c1)OCO2	-6	-6	0	-4	-1	-4	/	/	/	/	/
O=C1CNC(=S)N1c1nc(-c2ccccc2)cs1	17	96*	18	-1	88*	88*	-4	6	2	14	7
O=C(Nc1ccc(-c2cn3ccccc3n2)cc1)c1ccco1	73*	71*	-43	71*	42	59*	59*	58*	85*	79*	69*
c1ccc2[nH]c(-c3ccnc4ccccc34)nc2c1	32	-27	-388	-9	-11	-7	/	/	/	/	/
COc1ccc(CCn2c(N)c(C(=O)NCc3ccco3)c3nc4ccccc4nc32)cc1OC	11	70*	-315	1	38	35	15	10	2	-1	-1
Cc1ccc2[nH]c(-c3cccc(N)c3)cc2c1	1	16	-304	-14	56*	70*	57*	77*	94*	32	53*
Oc1ccc(-c2cn3cc(C(F)(F)F)ccc3n2)cc1	85*	55*	-326	89*	26	23	58*	52*	83*	60*	65*
Cc1cc(NCc2ccccn2)ccc1Br	5	47	11	2	39	53*	43	40	69*	39	52*
COc1ccc(/C=C2/CCc3ccccc3C2=O)cc1OC	2	59*	-12	15	-2	40	65*	63*	60*	28	43
CC(C)Oc1cc(F)ccc1-c1cc(C(=O)NCCCn2ccnc2)[nH]n1	/	/	14	-16	/	/	/	/	/	/	/
CNC(=O)c1c(NC(=O)c2ccc(N3C(=O)CCC3=O)cc2)sc2c1CCC(C)C2 (stereo unspecified)	/	-9	-296	-5	-5	-2	/	/	/	/	/
C(#Cc1c(-c2ccsc2)sc2ccccc12)c1ccsc1	/	-15	i	-5	0	-4	/	/	/	/	/
O=C(Nc1ccc(Cl)c(Cl)c1)Nc1ccccc1C(=O)O	14	100*	-262	63*	98*	101*	4	101*	104*	100*	100*
CSc1ncccc1C(=O)OCC(=O)c1ccccc1	-12	53*	-1	1	28	34	7	20	70*	56*	-2
COc1cc(/C=C2/C(=O)N(c3ccc(C)c(C)c3)N=C2C)cc([N+](=O)[O-])c1O	/	4	20	-9	-5	3	/	/	/	/	/
O=C(NN=C1CCCC1)c1n[nH]c2c1CCCC2	12	68*	16	9	39	45	58*	68*	87*	90*	51*
Oc1ccc(C=Nc2ccccc2-c2nc3ccccc3[nH]2)c(O)c1	-2	-19	-276	6	-10	5	/	/	/	/	/
CSc1ccc(OC2(C)CCN(Cc3ccc4c(c3)OCCO4)C2)cc1 (stereo unspecified)	/	/	6	11	/	/	/	/	/	/	/
COc1cccc(C(=O)Nc2ccc3[nH]ncc3c2)c1	/	17	15	44	16	6	/	/	/	/	/
Cc1nc(NS(=O)(=O)c2ccccc2)sc1NC(=O)OC(C)C	8	-4	6	2	1	98*	-7	0	-3	-3	-2
CCOc1ccc2oc(C(=O)Nc3nccs3)c(C)c2c1	/	11	-186	41	22	78*	19	14	26	39	11
O=C1Nc2ccccc2C1=Nc1cccc([N+](=O)[O-])c1	/	-7	13	-8	-4	2	/	/	/	/	/
Cc1nc2cc(NC(=O)Nc3cccc([N+](=O)[O-])c3)ccc2n1C	/	73*	16	59*	32	66*	34	54*	92*	76*	9
CC(=O)N(C1=C(N2CCOCC2)C(=O)c2ccccc2C1=O)c1ccc(C(=O)O)cc1	3	18	18	17	19	34	/	/	/	/	/
COc1ncc(-c2c(-c3ccccc3OC)sc3ccccc23)cn1	/	/	-39	7	/	/	/	/	/	/	/
SMILES	PPC-1+TRAIL kill	SENP6 block	SENP8 block-1	TRAIL sens C8	SENP8 block-2	SENP7 block	SENP8 confirm	SENP6 confirm	SENP7 confirm	Casp3 SENP sel	SENP luc ctr
Cc1ccc(C(=O)Nc2nnc(NC(=S)Nc3ccccc3)s2)cc1	36	10	-35	25	6	-1	/	/	/	/	/
CN(N=Nc1ccc([N+](=O)[O-])cc1)c1ccccc1	-2	60*	34	4	8	60*	7	9	23	25	6
CC1(C(=O)Nc2ccc3c(c2)OCCO3)CCN1C(=O)c1cccc(F)c1 (stereo unspecified)	/	/	13	-16	/	/	/	/	/	/	/
CCOc1ccc(-c2nc(CCl)cs2)cc1	24	52*	-24	14	28	8	54*	70*	91*	67*	46
Fc1cccc2sc(N3CCCCC3)nc12	11	59*	1	9	25	39	-19	16	71*	45	5
CCN(CC)S(=O)(=O)c1ccc(-c2cn3cc(Cl)ccc3n2)cc1	/	-4	-306	21	-11	3	/	/	/	/	/
Cn1cccc1C(=O)NCCc1ccccc1	/	67*	11	19	36	57*	43	44	80*	83*	59*
Cc1ccc(C(C(=O)NC2CCCC2)N(Cc2ccc3c(c2)OCO3)C(=O)c2snc(C(N)=O)c2N)cc1 (stereo unspecified)	17	-2	-386	-3	-2	1	/	/	/	/	/
O=C(CNc1ccc(Br)cc1)c1ccccc1	15	71*	19	-3	48	32	9	14	21	21	12
COc1ccc2oc(C(=O)OCC(=O)NCCc3ccccc3)c(C)c2c1	/	-8	-430	3	18	3	/	/	/	/	/
CN1CCN(Cc2oc(CO)cc(=O)c2O)CC1	-3	-6	14	-3	-9	-3	/	/	/	/	/
C(=NN1CCCCCC1)c1ccc2c(c1)OCO2	/	/	-9	31	/	/	/	/	/	/	/
O=[N+]([O-])c1ccc(CSc2nc3ccccc3o2)cc1	-3	52*	21	-1	16	24	53*	54*	66*	36	32

Screens deposited in PubChem by Sanford-Burnham Center for Chemical Genomics.
